We go through 7 compounds from PubChem BioAssay (NCATS).

The subject of assay [1] is Nanoluciferase (engineered Oplophorus gracilirostris luciferase). In words: Primary Nanoluciferase (NLuc) qHTS assay for identification of artifact compounds. (AID 1845222).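 Note: NLuc secreted into diluted conditioned medium of S16 cells.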 In outline: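 Using secreted nanoluciferase in S16 culture medium (0.22 um filtered, 1:55 dilution), compounds were preincubated 15 min at RT. Signal was generated with Nano-Glo reagent (1:100) over 5 min.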
For orientation: qHTS replaces the single test concentration by a dilution series.

Assay [2] in a line: Primary redox qHTS assay for identification of artifact compounds. (AID 1845223). In outline: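 Redox-cycling detection via DTT (250 uM final) oxidation coupled to Amplex Red (25 uM)/HRP (250 mU/mL) in HBSS. 15 min preincubation plus 30 min after DTT, room temperature. Ex/Em 525/598 nm; 4-parameter Hill fit against DMSO and 10 uM DA3003.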
Assay [3] can be described thus: Quantitative High-Throughput drug screen in 47 multiple myeloma cell lines against the NCATS MIPE library collection: FR4_PLB cell viability assay (AID 1918924; note: nearly all actives have a fitted effect of over 35% in size; note: potency is the fitted concentration of half-maximal effect). In outline:
(§1)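 qHTS of the MIPE 4.0 collection: 500 myeloma cells/well, 48 h drug exposure at 37C in 5% CO2, then CellTiter-Glo for 5 min at room temperature before luminescence reading.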

Assay [4] in a line: Quantitative High-Throughput drug screen in 47 multiple myeloma cell lines against the NCATS MIPE library collection: EJM_DSMZ cell viability assay (AID 1918926; note: nearly all actives have a fitted effect of over 30% in size; note: potency is the fitted concentration of half-maximal effect). In short, it runs like this:
(§2)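 Luminescent ATP measurement with CellTiter-Glo gives viability, scaled between DMSO-only wells (100%) and media-only wells (0%). Cells, 500 per well, faced library compounds for 48 hours at 37C.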

Assay [5] in a line: Quantitative High-Throughput drug screen in 47 multiple myeloma cell lines against the NCATS MIPE library collection: AMO1_DSMZ cell viability assay (AID 1918927; note: nearly all actives have a fitted effect of over 30% in size; note: potency is the fitted concentration of half-maximal effect). In short, it runs like this: as §2
Assay [6] is described as follows: Quantitative High-Throughput drug screen in 47 multiple myeloma cell lines against the NCATS MIPE library collection: ARP1_JJKsccF8 cell viability assay (AID 1918928; note: nearly all actives have a fitted effect of over 40% in size; note: potency is the fitted concentration of half-maximal effect). In outline:
(§3)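 Each line was plated at 500 cells/well and treated 48 h with library drugs. Viability came from CellTiter-Glo luminescence relative to DMSO and cell-free medium controls.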

The nature of assay [7]: Quantitative High-Throughput drug screen in 47 multiple myeloma cell lines against the NCATS MIPE library collection: Karpas620_DSMZ cell viability assay (AID 1918959). Note: nearly all actives have a fitted effect of over 30% in size. Note: potency is the fitted concentration of half-maximal effect. In outline: as §1
Assay [8] is described as follows: Quantitative High-Throughput drug screen in 47 multiple myeloma cell lines against the NCATS MIPE library collection: KMM1_JCRB cell viability assay (AID 1918960). Note: nearly all actives have a fitted effect of over 30% in size. Note: potency is the fitted concentration of half-maximal effect. In outline: as §3
Assay [9] in a line: Quantitative High-Throughput drug screen in 47 multiple myeloma cell lines against the NCATS MIPE library collection: KHM11_PLB cell viability assay (AID 1918962). Note: nearly all actives have a fitted effect of over 35% in size. Note: potency is the fitted concentration of half-maximal effect. In short, it runs like this: as §1
Assay [10] can be described thus: Quantitative High-Throughput drug screen in 47 multiple myeloma cell lines against the NCATS MIPE library collection: JIM3_ECACC cell viability assay (AID 1918963; note: nearly all actives have a fitted effect of over 35% in size). In short, it runs like this: as §1
Assay [11] can be described thus: Quantitative High-Throughput drug screen in 47 multiple myeloma cell lines against the NCATS MIPE library collection: JIM1_ECACC cell viability assay (AID 1918964; note: potency is the fitted concentration of half-maximal effect). In outline: as §2
The nature of assay [12]: Quantitative High-Throughput drug screen in 47 multiple myeloma cell lines against the NCATS MIPE library collection: H1112_PLB cell viability assay (AID 1918967; note: nearly all actives have a fitted effect of over 30% in size; note: potency is the fitted concentration of half-maximal effect). In short, it runs like this:
as §2

Assay [13] can be described thus: Quantitative High-Throughput drug screen in 47 multiple myeloma cell lines against the NCATS MIPE library collection: Karpas25_ECACC cell viability assay (AID 1918968; note: nearly all actives have a fitted effect of over 35% in size; note: potency is the fitted concentration of half-maximal effect). In outline: as §2
Assay [14] in a line: Quantitative High-Throughput drug screen in 47 multiple myeloma cell lines against the NCATS MIPE library collection: KMS27_JCRB cell viability assay (AID 1918970). Note: nearly all actives have a fitted effect of over 30% in size. Note: potency is the fitted concentration of half-maximal effect. In short, it runs like this: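 Myeloma cells (500 per well) were exposed to MIPE 4.0 compounds for 48 h at 37 °C, 5% CO2; viability was read as ATP luminescence with CellTiter-Glo, normalized to DMSO-only (100%) and media-only (0%) wells.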

Assay [15] can be described thus: Quantitative High-Throughput drug screen in 47 multiple myeloma cell lines against the NCATS MIPE library collection: KMS12BM_JCRB cell viability assay (AID 1918971). Note: nearly all actives have a fitted effect of over 35% in size. Note: potency is the fitted concentration of half-maximal effect. In short, it runs like this:
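Steps: seed 500 cells per well; pin-transfer MIPE 4.0 library; incubate 48 h at 37C, 5% CO2, humidified; add CellTiter-Glo, 5 min room temperature; read luminescence.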

Assay [16] can be described thus: Quantitative High-Throughput drug screen in 47 multiple myeloma cell lines against the NCATS MIPE library collection: ARD_JJKsccE7 cell viability assay (AID 1918929; note: potency is the fitted concentration of half-maximal effect). In outline:
as §2

Assay [17] can be described thus: Quantitative High-Throughput drug screen in 47 multiple myeloma cell lines against the NCATS MIPE library collection: Delta47_JCRB cell viability assay (AID 1918925; note: nearly all actives have a fitted effect of over 45% in size; note: potency is the fitted concentration of half-maximal effect). In outline:
as §2

A short description of assay [18]: Quantitative High-Throughput drug screen in 47 multiple myeloma cell lines against the NCATS MIPE library collection: Karpas417_ECACC cell viability assay (AID 1918961). Note: potency is the fitted concentration of half-maximal effect. Conditions: Karpas417 myeloma viability, CellTiter-Glo ATP luminescence, 48 h; viability (% of DMSO): at 45.8 µM (top of the series). In short, it runs like this:
as §2
For orientation: Cellular ATP, detected with luciferase, serves as a proxy for viable cell number.

The nature of assay [19]: Quantitative High-Throughput drug screen in 47 multiple myeloma cell lines against the NCATS MIPE library collection: INA6_PLB cell viability assay (AID 1918965; note: nearly all actives have a fitted effect of over 55% in size). In short, it runs like this: as §2
Assay [20] can be described thus: Quantitative High-Throughput drug screen in 47 multiple myeloma cell lines against the NCATS MIPE library collection: JJN3_DSMZ cell viability assay (AID 1918966; note: potency is the fitted concentration of half-maximal effect; nearly all actives have a fitted effect of over 50% in size). In short, it runs like this:
as §2

Values without a mark were called inactive. Results filed as inconclusive are left out. Calls of active or inactive are those of the source. Calls come from the whole dose curve; as a rule, active = well fitted curve in the direction sought with a large enough effect; inconclusive = small, poorly fitted or top-dose-only effect, or another doubt; inactive = no such curve, though single readings can be large; an effect the other way counts as inactive or inconclusive.

With `O=C(OC1C[C@H]2CC[C@@H](C1)[N+]21CCCC1)C(O)(c1ccccc1)c1ccccc1` (stereo not given in full), the compound was called inactive in assay [1] and in assay [2]. The Potency result in assay [3], in assay [4], in assay [5], in [6], in assay [7] and in assay [8] was “inactive” throughout. For the same compound, the Potency entry in [9], in [10], in assay [11], in [12], in assay [13] and in assay [14] was “inactive” throughout. Also, in assay [15], the Potency result was “inactive”.

Take `CN(C)CCCC1(c2ccc(F)cc2)OCc2cc(C#N)ccc21` (stereo not given): the compound was classed as inactive in [1] and in assay [2]. In addition, the Potency entry in [3], in assay [5], in [6], in assay [16], in assay [7] and in [8] was “inactive” each time. For the same compound, the Potency result in assay [9], in [10], in assay [13] and in [14] was “inactive” each time. In addition, the Potency in assay [12] was 8.33 µM (active).

`CN(C)c1ccc2nc3ccc(=[N+](C)C)cc-3sc2c1`: the Potency in [3] was 1.87 µM (active); in assay [17], 6.62 µM (active); in assay [4], 0.469 µM (active); in assay [5], 8.33 µM (active); in assay [6], 1.66 µM (active); in assay [16] it was 13.2 µM (active). The Potency in assay [7] was 3.72 µM (active); in [8], 2.35 µM (active); in assay [18] it was 6.62 µM (active); in assay [9], 4.18 µM (active); in assay [11], 9.35 µM (active); in assay [12], 8.33 µM (active). Besides, the Potency in assay [13] is 0.662 µM (active); in assay [14], 1.32 µM (active); in assay [15], 4.69 µM (active).

`Nc1cc(C(Cl)=C(Cl)Cl)c(S(N)(=O)=O)cc1S(N)(=O)=O`: the Potency entry in assay [3], in assay [17], in [4], in [5], in assay [6] and in assay [16] was “inactive” in each case. The Potency entry in assay [7], in assay [8], in assay [18], in [9], in assay [10] and in [11] was “inactive” in each case. The Potency entry in assay [19], in assay [12] and in [13] was “inactive” throughout.

Regarding `N[C@@H](Cc1cc(I)c(Oc2cc(I)c(O)c(I)c2)c(I)c1)C(=O)O`, the outcome in assay [1] and in assay [2] was inactive. The Potency result in [3], in [4], in assay [5], in assay [6], in [16] and in assay [8] was “inactive” each time. In addition, the Potency entry in [18], in assay [12] and in assay [13] was “inactive” throughout. The Potency in [11] was 0.0053 µM (active).

For the compound `Cc1ccc(Nc2nccc(N(C)c3ccc4c(C)n(C)nc4c3)n2)cc1S(N)(=O)=O`, the compound was classed as inactive in assay [1] and in assay [2]. Also, the Potency is 20.9 µM (active) in assay [3]; 16.6 µM (active) in assay [17]; 14.8 µM (active) in assay [4]; 10.5 µM (active) in [5]; 16.6 µM (active) in assay [16]; 14.8 µM (active) in [8]. Moreover, the Potency in [20] was 20.9 µM (active); in [12] it was 16.6 µM (active); in assay [13], 16.6 µM (active); in assay [14] it was 20.9 µM (active); in assay [15] it was 18.7 µM (active).

Take `Clc1ccc(C(Cn2ccnc2)OCc2c(Cl)cccc2Cl)c(Cl)c1` (stereo not given): the compound was classed as inactive in [1] and in assay [2]. Also, the Potency in assay [5] is 20.9 µM (active); in assay [6] it was 23.5 µM (active); in assay [16], 16.6 µM (active); in [7] it was 18.7 µM (active); in assay [8], 18.7 µM (active); in assay [18] it was 16.6 µM (active). In addition, the Potency in [11] was 23.5 µM (active); in assay [13], 26.4 µM (active); in assay [14], 23.5 µM (active); in [15] it was 23.5 µM (active).
